Measured values: paper PMC4336329 (PLoS ONE, 2015)
Hit rate of the full screen: of about 310,000 compounds, about 14,000 (4.5%) showed an effect of 50% or more. Effects have a minus sign here. Shown is part of a subset that was picked to be rich in strong results.

Target: human ether-à-go-go-related gene (hERG) potassium channel (human, UniProt Q12809)
Test: primary screen, population patch clamp on CHO cells stably expressing hERG; higher = less effect of the substance
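Also: peak tail current of the secondary pulse compared with the same well before compound.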

Sequence of human ether-à-go-go-related gene (hERG) potassium channel (Q12809 whole entry, looked up): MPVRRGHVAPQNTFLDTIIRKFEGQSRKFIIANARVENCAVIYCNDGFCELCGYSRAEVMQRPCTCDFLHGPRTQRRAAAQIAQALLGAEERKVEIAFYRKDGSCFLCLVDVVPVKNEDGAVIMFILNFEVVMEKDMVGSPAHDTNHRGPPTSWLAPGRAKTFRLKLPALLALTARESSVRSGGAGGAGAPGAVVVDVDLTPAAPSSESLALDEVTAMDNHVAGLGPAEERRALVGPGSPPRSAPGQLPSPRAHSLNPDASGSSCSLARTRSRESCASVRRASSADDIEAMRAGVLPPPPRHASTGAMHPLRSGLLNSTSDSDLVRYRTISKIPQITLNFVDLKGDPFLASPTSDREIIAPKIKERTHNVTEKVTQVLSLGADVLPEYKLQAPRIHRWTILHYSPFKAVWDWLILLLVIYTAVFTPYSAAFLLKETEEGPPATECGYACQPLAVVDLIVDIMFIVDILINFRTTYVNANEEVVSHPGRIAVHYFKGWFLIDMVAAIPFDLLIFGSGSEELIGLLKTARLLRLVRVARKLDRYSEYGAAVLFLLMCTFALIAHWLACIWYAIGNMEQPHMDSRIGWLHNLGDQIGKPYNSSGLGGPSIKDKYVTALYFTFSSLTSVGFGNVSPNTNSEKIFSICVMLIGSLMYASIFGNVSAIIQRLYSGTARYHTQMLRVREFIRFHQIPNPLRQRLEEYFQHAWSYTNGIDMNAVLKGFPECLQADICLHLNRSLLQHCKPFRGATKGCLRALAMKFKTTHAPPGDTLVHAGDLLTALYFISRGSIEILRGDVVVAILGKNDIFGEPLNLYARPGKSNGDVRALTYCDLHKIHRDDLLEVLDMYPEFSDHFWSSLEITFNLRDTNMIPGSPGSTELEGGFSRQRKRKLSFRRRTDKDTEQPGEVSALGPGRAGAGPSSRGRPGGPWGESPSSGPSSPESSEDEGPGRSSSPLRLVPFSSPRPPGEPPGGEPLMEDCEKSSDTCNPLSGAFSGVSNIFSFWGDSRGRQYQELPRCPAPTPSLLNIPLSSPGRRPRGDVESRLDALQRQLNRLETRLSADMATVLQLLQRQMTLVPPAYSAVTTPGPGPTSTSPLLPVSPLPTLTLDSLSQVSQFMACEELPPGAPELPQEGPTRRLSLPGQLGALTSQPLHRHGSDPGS

Compound	hERG current change (%, negative = inhibition) at 10uM
COc1ccccc1CN1CCN(Cc2ccc3ccccc3c2)CC1.O=C(O)C(=O)O	-36.7%
COc1ccc(Nc2nnc(-c3ccc(C(N)=O)cc3)c3ccccc23)cc1	-33.9%
CSc1ccc(-c2sc(Nc3ccccc3)n[n+]2-c2ccc(F)cc2)cc1.[Cl-]	1.55%
CC[N+](CC)(CC(=O)Nc1c(C)cccc1C)Cc1ccccc1.O=C([O-])c1ccccc1	14.7%
OC1(c2ccc(F)cc2)CSC(=Nc2cccnc2)N1Cc1ccco1 (stereo not shown)	-14.2%
CC(C)(C)c1ccccc1NC(=S)NC1CCCC1	1.41%
O=S(=O)(c1cccc(F)c1)N1CCCN(c2ccc(C(F)(F)F)cn2)CC1	-27.3%
Cl.c1ccc(CCn2nnnc2C(c2cccs2)N2CCN(Cc3ccc4c(c3)OCO4)CC2)cc1 (stereo not shown)	-24.1%
CCN1CCN(C(=O)c2ccc(OC)c(S(=O)(=O)Nc3ccc(C)cc3)c2)CC1	-18.4%
O=C(NCCc1c[nH]c2ccccc12)/C(=C\c1ccco1)NC(=O)c1ccco1	-21.3%
CCN1C(=O)/C(=C\c2ccco2)C(C(=O)OC)=C1C	10.4%
Cc1ccccc1OCCC(=O)OCC(=O)c1c(N)n(CC(C)C)c(=O)n(C)c1=O	-75.2%
Cc1cc(=O)oc2c(C)c(OCC(=O)Nc3cccnc3)ccc12	-25.3%
Cc1cccc(N2CCN(C(=O)C3CCC(=O)N(C4CC4)C3)CC2)c1C (stereo not shown)	0.967%
CCN1CCN(C2=C(NS(=O)(=O)c3ccccc3)C(=O)c3ccccc3C2=O)CC1	-5.21%
CCOc1ccccc1N1CC(C(=O)N2CCN(Cc3ccc(C#N)cc3)CC2)CC1=O (stereo not shown)	-67.3%
C=CCC1(CC=C)CCCN1C(=O)C1CCC(=O)N(CCc2ccccc2)C1 (stereo not shown)	-12.5%
COc1cc(CNc2ccc3[nH]c(=O)[nH]c3c2)cc(Cl)c1OCC(=O)NC(C)(C)C	4.56%
CN1CCN(C(=O)c2ccccc2N(Cc2ccccc2)S(=O)(=O)c2ccccc2)CC1	-8.4%
O=C(NN1C(=O)c2ccccc2NC1c1ccco1)c1ccc(Br)cc1 (stereo not shown)	-76.6%
CC(=O)c1cccc(NC(=O)N2CC(C)OC(C)C2)c1 (stereo not shown)	10.4%
CCCOc1ccccc1N/C(N)=N/c1nc(C)cc(C)n1	-85.8%
Cc1ccc(-c2cnn(-c3cccc([N+](=O)[O-])c3)c2N)cc1	-24.1%
O=C(C1CCCCC1)N1CCCc2ccccc21	-5.03%
COc1ccc(C(=O)Nc2ncc(C)s2)cc1S(=O)(=O)N1CCOCC1	-56.2%
